Reference: PubChem BioAssay AID1578 (Sanford-Burnham Center for Chemical Genomics, 2009)
The campaign covered roughly 290,000 compounds. About 3,000 (1%) were called active. Only a selection was taken, and actives are over-represented in it overall. Values without a mark were called inactive. Rule as the data show it: active = inhibition mostly above about 36% (no sharp cut-off); inactive = mostly below about 34%.

Test: inhibition of NOD1-driven NF-kB reporter – cell-based, luminescence, uHTS, primary screen (AID 1578);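 also: HEK-293T reporter cells stimulated with the NOD1 agonist gamma-tri-DAP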
Settings: NOD1-driven NF-kB luciferase reporter cells, at 4 µM, active compounds read high
Work on `CC(C)[C@H](NC(=O)[C@@H]1CSC2c3ccccc3C(=O)N21)C(=O)NCc1ccncc1` (stereo not given in full) yielded an inhibition of -23.2%.
In the case of `O=C(CSc1nc2ccccc2s1)Nc1ccc2c(c1)OCO2`, the inhibition is reported as 12.2%.
Work on `CCCCc1c(O)nc(SCC(=O)c2ccccc2)n(-c2ccccc2)c1=O` yielded an inhibition of -1.5%.
With `CSc1ccc(C(=O)C2CCCN(S(=O)(=O)c3c(C)noc3C)C2)cc1` (stereo not given) the inhibition was -19.9%.
Work on `CCCCNC(=O)C1CCN(C(=O)C2CCN(S(=O)(=O)c3ccc(C)cc3)CC2)CC1` yielded an inhibition of -21.1%.
Work on `Cc1cc(C)c2c(N)c(C(=O)NN)sc2n1` yielded an inhibition of -9.3%.
Compound `CN(CCOC(=O)c1ccco1)Cc1ccccc1` has an inhibition of 3.9%.
`Cc1ccc(NC(=O)Nc2cccc(C)n2)cc1` gave an inhibition of -12.5%.
Compound `Cc1ccc(NC(=O)CN2CCN(C(=O)C3CCCO3)CC2)c(C)c1` (stereo not given) has an inhibition of -8.7%.
`CC12CCC(=O)N1C(C(=O)Nc1nnc(SCc3ccccc3F)s1)CS2` (stereo not given) showed an inhibition of -32.1%.
Work on `CC1Cc2ccccc2N1CC(=O)NC(=O)NCc1ccco1` (stereo not given) yielded an inhibition of -5.2%.
`Cc1ccc(NC(=O)c2nc(S(=O)(=O)Cc3ccccc3)ncc2Cl)cc1` showed an inhibition of 34.5%.
For `COc1ccc(NC(=O)CCC(=O)Nc2nnc(CC(C)C)s2)cc1Cl`, the inhibition was -5.8%.
`Cc1cc(C(=O)NC2CCCc3c2cnn3-c2cccc(C)c2C)no1` (stereo not given) gave an inhibition of 11.2%.
With `CCc1ccc(-c2cn3nc(C)c(C)nc3n2)cc1` the inhibition was 76.1% (active).
`CCNc1nc(NC(C)C)nc(Oc2ccc(OCCOc3ccc(C)cc3)nn2)n1` gave an inhibition of -39.7%.
For `Cc1nc2sc(C(N)=O)c(N)c2c(C)c1CC(=O)c1ccccc1`, the inhibition was 84.2% (active).
`O=C(O)c1cccc(C(=O)c2cccc(C(=O)O)c2)c1` gave an inhibition of -26.4%.
Work on `COC(=O)c1cc2sc(Cl)cc2n1CC(=O)Nc1cccc(SC)c1` yielded an inhibition of 1.3%.
In the case of `COc1ccc(-c2ccc(C(C)=O)cc2)cc1[C@H]1[C@H]2C=CC[C@@H](C)[C@@H]2C(=O)N1Cc1ccccc1`, the inhibition is reported as -4.4%.
In the case of `COc1ccc(OC)c(-c2csc(NC(=O)C3=NN(c4ccccc4)C(=O)CC3)n2)c1`, the inhibition is reported as -27.4%.
Compound `O=C(Cc1ccccc1)NC(=S)Nc1ccc2oc(-c3ccccc3F)nc2c1` has an inhibition of -99.4%.
Compound `CSc1ccccc1-c1n[nH]c(=S)o1` has an inhibition of -15%.
Work on `COc1cccc(-n2c([S-])c(C(=O)Nc3ccc(C(F)(F)F)cc3)[n+]3ccccc23)c1` yielded an inhibition of -8.9%.
With `O=C1[C@H]2[C@@H](c3ccc(F)cc3)N3C(=O)N(c4cccc(Br)c4)C(=O)[C@@]3(Cc3ccc(Cl)cc3)[C@H]2C(=O)N1C1CCCCC1` the inhibition was -14.3%.
With `Cc1ccc(N(Cc2cc3ccc(C)cc3[nH]c2=O)C(=O)c2ccco2)cc1` the inhibition was -4%.
With `CC1COc2ccccc2N1C(=O)c1ccccc1Cl` (stereo not given) the inhibition was 4.6%.
Work on `CCC(C(=O)c1ccc2ncccc2c1)c1ccccc1` (stereo not given) yielded an inhibition of -3.6%.
Work on `O=C(C1=NN[C@@H]2C(=O)N(c3ccccc3C(F)(F)F)C(=O)[C@H]12)c1cnccn1` yielded an inhibition of -13.1%.
`CCSc1nsc(NC(=O)Nc2ccc(F)cc2F)n1` gave an inhibition of 26%.
In the case of `O=C(CS(=O)(=O)c1ccccc1)Nc1ncc([N+](=O)[O-])s1`, the inhibition is reported as -39%.
Work on `COc1ccc(-c2cn[nH]c2-c2ccc(OCc3ccccc3)cc2O)cc1OC` yielded an inhibition of 28.5%.
`CCOC(=O)C1CCN(C(=O)Cn2cccc2C(=O)c2ccccc2)CC1` showed an inhibition of -13.4%.
For `CC1CCc2cc(F)ccc2N1C(=O)CCl` (stereo not given), the inhibition was 66.7% (active).
`CC(=O)Nc1ccc(NC(=O)COC(=O)/C(=C/c2ccccc2)n2nnnc2C)cc1` showed an inhibition of -15.3%.
For `Cc1cc(-c2onc3ccc(Cl)cc23)ccc1O`, the inhibition was 52.9% (active).
In the case of `C=CCNC(=S)NC(=O)c1ccc(C)c(Br)c1`, the inhibition is reported as -4.3%.
With `COc1ccc(C(=O)C(CN2CCOCC2)c2ccccc2)cc1` (stereo not given) the inhibition was 38%.
Work on `COc1cccc(C(=O)Nc2nnc(S(=O)(=O)N(C)Cc3ccc(F)cc3)s2)c1` yielded an inhibition of 16.8%.
With `CSc1ccc(NC(=O)Nc2cccn(Cc3ccccc3F)c2=O)cc1` the inhibition was 89.6% (active).
For `CCO[C@@H]1OC(C(=O)N2CCOCC2)=C[C@H](C)[C@H]1CCCO`, the inhibition was -28.1%.
Compound `O=[N+]([O-])/C=C/c1ccc2c(ccn2Cc2ccccc2)c1` has an inhibition of -4.4%.
`O=C(CSc1nnc(-c2ccccc2Br)o1)Nc1cccc2ccccc12` showed an inhibition of -22.5%.
With `O=C(C1=NN[C@@H]2C(=O)N(c3cccc(C(F)(F)F)c3)C(=O)[C@H]12)c1ccc2ccccc2n1` the inhibition was 87.5% (active).
`CCN1CCN(c2ncnc3sc(C)c(-c4ccccc4)c23)CC1` showed an inhibition of -8.6%.
For `Cc1ccc(N=Nc2ccc3ccccc3c2O)cc1`, the inhibition was 19%.
`CC(NC(=O)CCc1c[nH]c2ccccc12)c1ccccc1` (stereo not given) showed an inhibition of -38.3%.
With `CCN1CCN(Cc2ccc(C(=O)Nc3ccc(C)c(NCc4cnc(NC(=O)OC)cn4)c3)cc2C(F)(F)F)CC1` the inhibition was -2.2%.
`Cc1cc[n+](CC(=O)c2cccc([N+](=O)[O-])c2)c2ccccc12` showed an inhibition of -5.3%.
For `COCCCn1c(SCCc2ccccc2)nc2cc(OC)c(OC)cc2c1=N`, the inhibition was 49.8% (active).
Compound `Cc1ccc(CCNC(=O)CN(C)S(=O)(=O)c2ccc3c(c2)n(C)c(=O)c(=O)n3C)cc1` has an inhibition of -2.1%.
`COc1ccc(NC(=O)C2=CC(c3ccco3)=NS(=O)(=O)N2C)cc1OC` gave an inhibition of -21.6%.
With `Clc1ccc(-c2nc(-c3ccccn3)no2)cc1Cl` the inhibition was -69.5%.
In the case of `Cc1ccc(-n2c(-c3ccccc3)c[n+]3c2CCc2ccccc2-3)c(C)c1`, the inhibition is reported as 66% (active).
Work on `CN=c1scc(-c2ccccc2Br)n1/N=C/c1ccc[nH]1` yielded an inhibition of 12.4%.
`COC(=O)CSc1ncnc2c1cnn2Cc1ccccc1` gave an inhibition of 13.7%.
For `Cc1cc(N/N=C/c2ccccc2F)nc(NCc2ccccc2)n1`, the inhibition was -2.7%.
In the case of `CN=c1scc(-c2ccccc2F)n1/N=C/c1ccc[nH]1`, the inhibition is reported as 101% (active).
For `O=C(NC1CC1)c1ccc(CS(=O)c2ccccc2)o1` (stereo not given), the inhibition was -19%.
With `CCOC(=O)c1nc2nc(C)cc(=O)n2[nH]1` the inhibition was -8.6%.
